An excerpt weighted towards active compounds, which were near 2.3% of everything screened.
p53ts 39C kill = qHTS Screen for Compounds that Selectively Target Cancer Cells with p53 Mutations: Cytotoxicity of p53ts Cells at the Nonpermissive Temperature; H1299-p53A138V viability at 39C, ATP luminescence, 24 h; Potency, µM (series often up to 46.1 µM), actives largely listed as cytotoxic; 1.5% of 130,000 active; note: nearly all actives have a fitted effect of over 55% in size
IkB sig inh = IkB Signaling. ABC-DLBCL IkBa-CBG/CBR dual luciferase ratio, 4 h; response scale: scaled: untreated 0%, proteasome inhibitor 100%. Potency, µM (series often up to 57.1 µM). 0.04% of 110,000 active. AID 445, 2006; active = well fitted curve in the direction sought with a large enough effect in the signal ratio, not every such curve was filed as active; inconclusive = small, poorly fitted or top-dose-only effect, or a change in a side signal; the % refers to the signal ratio;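 note: the direction sought is a rising ratio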
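In this assay, an IκBα–CBG68 fusion accumulates when IKK-driven degradation is blocked; native CBR normalizes for cell number. OCI-Ly3 cells were treated 4 h with compound and doxycycline, then green and red light read after Chroma-Glo addition.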
Peg3 imprint = qHTS Assay for Compounds that Induce Erasure of Genomic Imprints; Potency, µM (top dose mostly 60.7 µM), actives largely listed as activators; AID 1948, 2009; mouse ES Peg3-LacZ reporter, beta-gal luminescence, 40 h; 0.02% of 110,000 active
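Imprint erasure is scored as LacZ activity from the silenced maternal Peg3 allele in feeder-free female ES cells cultured 40 h with LIF. Luminescence is normalized to in-plate negative controls and fitted to the Hill equation.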
p53ts 32C kill = qHTS Screen for Compounds that Selectively Target Cancer Cells with p53 Mutations: Cytotoxicity of p53ts Cells at the Permissive Temperature; H1299-p53A138V at 32C, ATP luminescence viability, 24 h; AID 924, 2007; Potency, µM (doses to about 46.1 µM), most hits filed as cytotoxic; 0.93% of 130,000 active; note: nearly all actives have a fitted effect of over 55% in size
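Cells: H1299 p53ts (A138V), 600/well, pre-incubated 16–30 h at 37C. Cpd up to 46 uM, 24 h, 32C. Readout: ATPlite luminescence, 20 min RT. Normalization: DMSO vs tamoxifen 100 uM. AC50 by Hill equation.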
ERK AVP inh = qHTS Assay for Inhibitors of the ERK Signaling Pathway using a Homogeneous Screening Assay | Potency, µM (titrated, usually from 57.5 µM), usual class: inhibitors | HEK293-V1b, vasopressin-stimulated pERK AlphaScreen | 0.99% of 72,000 active; note: nearly all actives have a fitted effect of over 55% in size
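Overnight-seeded V1b-HEK293 cells in 1% FBS got compound, then vasopressin (25 nM final, 5 min, 37C), then lysis buffer. AlphaScreen detection of phospho-ERK; activity normalized to basal and full-stimulation controls.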
Large screens that a line does not name were inactive; ! = not active in a repeat. Unless noted, calls come from the whole dose curve; as a rule, active = well fitted curve in the direction sought with a large enough effect; inconclusive = small, poorly fitted or top-dose-only effect, or another doubt; inactive = no such curve, though single readings can be large; an effect the other way counts as inactive or inconclusive.

CC(C)OCc1cc(CN2CCN(c3cccc(C(F)(F)F)c3)CC2)c(O)c2ncccc12	p53ts 39C kill 16µM (no result: ERK AVP inh)
COc1c(-c2coc3cc4c(cc3c2=O)CC(O)C(C)(C)O4)ccc2c1C=CC(C)(C)O2 (stereo not drawn)	p53ts 39C kill 25µM, p53ts 32C kill inconclusive, ERK AVP inh 3.2µM (no result: IkB sig inh)
CCC(=O)/C=C1/Sc2ccccc2N1CC	none (no result: IkB sig inh, Peg3 imprint, ERK AVP inh)
CC1CC(C)CN(CCCn2c(=S)[nH]c3ccccc3c2=O)C1 (stereo not drawn)	none
O=C(Nc1ccccc1)c1cc([N+](=O)[O-])ccc1Cl	IkB sig inh inconclusive, p53ts 32C kill inconclusive, ERK AVP inh inconclusive
COc1ccc(-c2nc(-c3ccc(NC(=O)c4ccncc4)cc3)no2)cc1OC	IkB sig inh inconclusive, ERK AVP inh 10µM
O=C1c2ccccc2C(=O)c2c(O)c(O)cc(O)c21	ERK AVP inh 32µM (no result: IkB sig inh)
Cc1ccc(O)c(NC(=O)c2noc3c2CCCCC3)c1	p53ts 39C kill inconclusive, p53ts 32C kill 13µM (no result: ERK AVP inh)
Nc1nc(-c2ccc3c(c2)CCCC3)cs1	p53ts 39C kill 13µM, p53ts 32C kill inconclusive
CCn1c(CN2CCCCCC2=O)nnc1SCc1cnc(-c2ccccc2)s1	none
COc1cc(N)c(Cl)cc1C(=O)N[C@H]1CCN(CCCOc2ccc(F)cc2)C[C@@H]1OC	IkB sig inh inconclusive, ERK AVP inh 32µM
CC(C)CCNC(=O)[C@@H](c1ccccc1)N1Cc2ccccc2C1=O	none (no result: ERK AVP inh)
Oc1c(CN2CCN(c3ccccn3)CC2)cc(Cl)c2cccnc12	IkB sig inh inconclusive, ERK AVP inh 32µM
Cn1c(C(=O)NCc2cccs2)cc2c(=O)n(C)c3ccccc3c21	none
Cc1cc(C)c(NC(=O)Cn2c(=O)n(Cc3ccc(C(=O)NCc4ccco4)cc3)c(=O)c3sccc32)c(C)c1	p53ts 39C kill 25µM, IkB sig inh inconclusive, p53ts 32C kill inconclusive (no result: ERK AVP inh)
O=C(Nc1nc(=O)c2ccccc2s1)c1ccc(F)cc1	none (no result: IkB sig inh, Peg3 imprint, ERK AVP inh)
Oc1cccc(-c2nc3ccccc3s2)c1	p53ts 39C kill 10µM, p53ts 32C kill 7.9µM
COC(=O)/C=C/S(=O)(=O)c1ccc(NC(C)=O)cc1	p53ts 39C kill inconclusive, IkB sig inh inconclusive, p53ts 32C kill inconclusive, ERK AVP inh inconclusive
COc1ccccc1NC(=O)C1=C(C)Nc2nc(SCc3ccccc3Cl)nn2C1c1cccnc1 (stereo not drawn)	p53ts 39C kill 10µM, IkB sig inh inconclusive (no result: ERK AVP inh)
O=C(O)CNC(=O)c1ccc(CO)o1	none
C=C(CC1([C@@H](NP(=O)(c2ccccc2)c2ccccc2)[C@H]2C[C@@H]2CCCC)CC1)c1ccccc1	p53ts 39C kill 25µM (no result: IkB sig inh)
CCCOCc1cc(CN2CCN(c3ccccc3OC)CC2)c(O)c2ncccc12	p53ts 39C kill 10µM, IkB sig inh inconclusive, p53ts 32C kill 16µM (no result: ERK AVP inh)
COc1ccc(NC(=O)c2ccc(-c3ccc(-c4noc(C)n4)cc3C)cc2)cc1OCCN(C)C	p53ts 39C kill 7.9µM, IkB sig inh inconclusive, p53ts 32C kill 25µM, ERK AVP inh inconclusive
COCc1cc(CN2CCCC2)c(O)c2ncccc12	p53ts 39C kill inconclusive
CCC(C)C(=O)N1CCc2cc(-c3csc(N)n3)ccc21 (stereo not drawn)	p53ts 39C kill 13µM, p53ts 32C kill 10µM
COc1c(-c2coc3cc4c(cc3c2=O)CC(OC(C)=O)C(C)(C)O4)ccc2c1C=CC(C)(C)O2 (stereo not drawn)	ERK AVP inh 16µM (no result: IkB sig inh)
Clc1ccc(/C=C\c2nc(Cl)c(-c3ccc(Cl)cc3)c(Cl)n2)cc1	none
CCCC(=O)N1CCc2cc(-c3nc(N)sc3C)ccc21	none
CCOC(=O)CCN1C(=O)[C@H]2[C@H]3[C@H](O)[C@H](O)C/C(=N/NC(=O)OCC)[C@H]3CC[C@@H]2C1=O	none (no result: IkB sig inh, Peg3 imprint)
C/C(N=NC(=[SH+])SCc1ccccc1)=C1\C=CC=CN1.[Cl][Cu]	none (no result: p53ts 39C kill, IkB sig inh, p53ts 32C kill, ERK AVP inh)

Bioassay records deposited in PubChem by National Center for Advancing Translational Sciences (NCATS).
